# Source: ChEMBL document CHEMBL1157539, “Thousands of chemical starting points for antimalarial lead identification” (Nature, 2010)
# Key:
# Format in all cases: functional
# Plasmodium falciparum [1] = experiment: GSK_TCMDC: Inhibition of Plasmodium falciparum 3D7 in whole red blood cells, using parasite LDH activity as an index of growth. Test compounds present at 2uM
# Plasmodium falciparum [2] = experiment: GSK_TCMDC: Inhibition of Plasmodium falciparum Dd2 in whole red blood cells, using parasite LDH activity as an index of growth. Test compounds present at 2uM
# HepG2 = experiment: GSK_TCMDC: Percent inhibition of human HepG2 cell line. Test compounds present at 10uM.
SMILES,Inhibition (Plasmodium falciparum [1]) [%],Inhibition (Plasmodium falciparum [2]) [%],Inhibition (HepG2) [%]
O=C(COC(=O)c1cccc(S(=O)(=O)N2CCc3ccccc32)c1)NNC(=O)c1cccs1,96,4,4
Br.COc1nc(-n2ccc(=N)cc2)nc2ccccc12,90,45,15
COCC(=O)N(Cc1ccccc1-c1cccc(CNCc2ccc3c(c2)OCO3)c1)C1CCN(Cc2ccccc2)CC1.O=C(O)C(F)(F)F,94,72,33
CC(C)N1CCN(C(CN2CCN(CCCOc3ccc4ccccc4c3)CC2)c2ccc(F)cc2)CC1.Cl (centres undefined),100,91,59
O=C(Nc1cccc(C(F)(F)F)c1)Nc1nc2ccc([N+](=O)[O-])cc2s1,100,76,81
Cc1ccc(NS(=O)(=O)c2ccc(-c3ccccc3)cc2)c(Cn2cnc(N3CCCNCC3)cc2=O)c1.O=C(O)C(F)(F)F,87,33,10
CCNc1cc(C(=O)N[C@@H](Cc2ccccc2)[C@H](O)CNCCc2cccc3ccccc23)cc(N2CCCC2=O)c1.O=CO,86,39,12
COc1cc(-c2nc3ccc(N4CCN(C)CC4)cc3[nH]2)cc(OC)c1OC,87,15,6
CN1CCN(c2ccnc3ccc(NC(=O)Nc4ccccc4Br)cc23)CC1.Cl,100,95,4
CCN(c1ccc(F)cc1)S(=O)(=O)c1cc(Br)cc2c1N(C(=O)C1CC1)CC2,88,79,0
Cc1ccc(Cc2c[nH]c(NCCSCc3ccc(CN(C)C)s3)nc2=O)cn1,95,0,3
O=C(O)C(F)(F)F.c1cc(CNCCc2ccncc2)cc(-c2csc(-c3nc4ccccc4[nH]3)c2)c1,100,99,16
CCC(C)(C)c1ccc(OCCCC(=O)Nc2ccc(Cl)c([N+](=O)[O-])c2)c(C(C)(C)CC)c1,92,88,0
CCOC(=O)CC[C@H](NC(=O)c1ccc(NS(=O)(=O)c2ccc(-c3cnc(N)[nH]c3=O)cc2)cc1)C(=O)OCC,95,2,5
CCC(=O)Nc1nnc(Cc2ccc(OC)c(OC)c2)s1,93,1,0
Cc1cc(Nc2ccc(Cl)cc2)n2nc(C(F)(F)F)nc2n1,97,95,5
O=C(NCCCN1CCOCC1)c1csc(Nc2ccc(Cl)c(Cl)c2)n1,92,23,5
CN1CCc2cc(NC(=O)c3cc4ccccc4s3)cc(-c3ccccc3)c2CC1.Cl,91,11,20
CC(C)c1cc2c(cc1O)C(Cc1ccccc1Cl)N(C)CC2.Cl (centres undefined),97,33,0
Fc1ccc2[nH]c(-c3ccc(-c4ccc(CN5CCN(CCN6CCOCC6)CC5)cc4)cc3)nc2c1.O=C(O)C(F)(F)F,100,100,38
O=[N+]([O-])c1cc(/C=N/Nc2nc3ccccc3[nH]2)ccc1O,98,14,0

SMILES,Inhibition (Plasmodium falciparum [1]) [%],Inhibition (Plasmodium falciparum [2]) [%],Inhibition (HepG2) [%]
COc1ccc(Nc2nccc(N3CCC(NC(=O)C(C)c4ccc(Cl)cc4)CC3)n2)cc1 (centres undefined),94,52,18
CCCN1CCN(CCCCNc2c3ccccc3nc3ccccc23)CC1.Cl,100,0,34
CC(=O)c1cccc(S(=O)(=O)NCCCNc2nc3cc(C)cc(C)c3cc2C#N)c1,95,75,11
CCOC(=O)C(C#N)NC(=O)C=Cc1ccccc1 (centres undefined),96,9,0
O=C(Nc1cc(Cl)ccc1O)c1ccc(Oc2ccc(C(=O)Nc3cc(Cl)ccc3O)cc2)cc1,97,91,32
CC(=O)Nc1ccc(CN2CCC(NC(=O)c3ccc(-c4cccc(F)c4)s3)CC2)cc1.O=C(O)C(F)(F)F,96,13,6
COc1cccc(Nc2nc(C)cc(NCc3ccc(-c4c(C)noc4C)cc3)n2)c1,98,42,33
CC(C)Nc1nc(NCCc2c[nH]cn2)nc(Nc2ccc(Oc3ccccc3)cc2)n1,95,9,0
CC(C)(C)OC(=O)Cn1cnc2cc(NC(=O)c3cc([N+](=O)[O-])cc([N+](=O)[O-])c3)ccc21,100,97,11
CN(c1ccc2c(c1)nc(NCc1ccccc1)n2C)c1ccnc(Nc2ccc(CS(C)(=O)=O)cc2)n1.Cl,94,69,61
Brc1ccc(Nc2nc(NCC3CCCO3)c3ccccc3n2)cc1 (centres undefined),100,99,13
CCc1cc(NC2CCN(C)CC2)nc(Nc2ccc(C)cc2)n1,95,11,3
CCc1c(CCNCCCCCCNCCc2ccc(Br)cc2)ccc(OC)c1OC.Cl,99,14,100
Cc1ccccc1Nc1nc(NCc2ccccc2)nc2ccccc12,88,35,39
Cc1c(C(=O)C2CC2CN2CCC(N3CCCC3)CC2)sc2ccccc12 (centres undefined),94,9,16
COc1cc2nc(N3CCC(CNC(=O)c4cc5ccccc5s4)CC3)nc(N)c2cc1OC,100,100,8
CCN(CC)CCN(Cc1ccc(-c2ccc(C(F)(F)F)cc2)cc1)C(=O)Cn1c(CCc2ccc(F)c(F)c2F)nc(=O)c2cccnc21.O=C(O)C(O)C(O)C(=O)O,89,20,29
NC1CCN(c2nc(NCCc3ccc(O)cc3)nc(NCc3ccccc3-c3ccccc3)n2)CC1.O=C(O)C(F)(F)F,99,32,14
O=C(/C=C/c1ccc(I)cc1)NCCCCCN1CCC(c2c[nH]c3ccccc23)CC1,95,2,43
CN1C(C)(C)CC(NC(=O)c2ccc(-c3nc4cc(Cl)ccc4[nH]3)cc2)CC1(C)C,99,36,23
N=C(N)NCCCCN(Cc1ccccc1)c1ccccc1,100,98,0

SMILES,Inhibition (Plasmodium falciparum [1]) [%],Inhibition (Plasmodium falciparum [2]) [%],Inhibition (HepG2) [%]
CNc1cc(-c2ccc3ccnc(N)c3c2)nc(N)n1.O=CO,100,81,23
FC(F)(F)c1ccc(/C=C/c2cncnc2Nc2ccc3[nH]c(Cc4ccccc4)nc3c2)cc1,100,100,21
Cc1cccc2nc(-c3ccc(-c4ccc(CN5CCC(C(N)=O)CC5)cc4)cc3)[nH]c12.O=C(O)C(F)(F)F,91,32,8
NC1=Nc2ccc(Cl)cc2C1(O)c1ccccc1 (centres undefined),100,51,0
CCc1cn2c3c(cc(C(=O)N[C@@H](Cc4cc(F)cc(F)c4)[C@H](O)CNC4CC4)cc13)N(C)S(=O)(=O)CC2.O=CO,100,99,3
COc1cc(-c2nc(-c3ccncc3)c(-c3ccc4c(c3)CCC4=NO)[nH]2)ccc1OCCN1CCN(C)CC1.Cl,99,77,53
CCCOc1ccc(C=C(CC(=O)O)c2nc3ccccc3s2)cc1OCC,89,84,7
CCOC(=O)c1ccc(NC(=O)N[C@@H](Cc2ccccc2)C(=O)NC2CCN(Cc3ccc(O)c(OC)c3)C2)cc1 (some centres undefined),88,0,0
O=C(NCC(NCCCNc1cc(=O)c2ccccc2[nH]1)c1cc(Br)cc(Br)c1)C1=CCCC1 (centres undefined),96,48,0
COc1cccc2c(N/N=C/c3ccc([N+](=O)[O-])cc3)ccnc12,92,16,25
O=C(O)C(F)(F)F.c1ccc(CN2CCC(NCc3ccc(-c4ccc(CNC5CCCC5)cc4)cc3)CC2)cc1,100,98,24
COc1cc(-c2cnc(N)c(-c3nc4ccccc4[nH]3)c2)cc(OC)c1OC.Cl,100,57,59
C#CCOc1ccc2ccccc2c1CNCCCCCCNCc1c(OCC#C)ccc2ccccc12.CS(=O)(=O)O,100,98,100
O=C(NCc1ccc(Cl)c(Cl)c1)[C@H]1CNCCN1C(=O)c1ccccc1.O=C(O)C(F)(F)F,97,4,0
CCOC(=O)c1c(CSc2ccccc2)oc2cc(CN(C)C)c(O)c(Cl)c12,99,70,12
C#CCOc1ccc(N2C(N)=NC(N)=NC2(C)C)cc1.Cl,94,0,43
O=c1cc(NCCCNCc2cccc(OC(F)(F)C(F)F)c2)[nH]c2ccccc12,81,7,6
Cc1ccc2nc(C)n(C3CCN(C(=O)Cc4ccccc4C)CC3)c2c1,100,100,2
O=C(CCN1C(=O)c2ccccc2C1=O)N1CCN(CC=Cc2ccccc2)CC1,87,3,10
CC(C)CNCc1cccc(-c2ccc(CNc3ccc4ncccc4c3)cc2)c1.O=C(O)C(F)(F)F,94,32,13
CC1(C)Cc2c([nH]c3ccccc23)C(CCCCCCCCC2=NC(C)(C)Cc3c2[nH]c2ccccc32)=N1.Cl,99,88,100
